Data on 97 molecules can be found in PubChem BioAssay AID1578 (Sanford-Burnham Center for Chemical Genomics, 2009).

The inhibition is the relative decrease from the control value, in per cent.

Structures are written as SMILES. Out of some 290,000 compounds screened, about 3,000 (1%) were called active. No stated cut-off is given here; in the data, active means inhibition mostly above about 36% (no sharp cut-off); inactive means mostly below about 34%. Many of the other results were omitted from the sample, so actives are more common in it than they were.

The nature of this experiment: inhibition of NOD1-driven NF-kB reporter – cell-based, luminescence, uHTS, primary screen (AID 1578).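 Further: HEK-293T reporter cells stimulated with the NOD1 agonist gamma-tri-DAP.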 The settings on record: NOD1-driven NF-kB luciferase reporter cells, at 4 µM, active compounds read high.
With `CCCCN(C(=O)CCC(=O)Nc1cc(C)on1)C(C(=O)NC1CCCC1)c1ccccc1OCC` (configuration not stated), the inhibition is -32.8% (inactive).

Regarding `CC1CCCCN1CCNC(=O)c1ccc2c(c1)N(Cc1ccccc1F)C(=O)c1ccccc1S2=O` (configuration not stated), the inhibition was -12.3% (inactive).

Regarding `CS(=O)(=O)c1ccc2nc(NC(=O)c3ccc(NS(=O)(=O)c4ccc(F)c(F)c4)cc3)sc2c1`, the inhibition is -2.4% (inactive).

Consider `CCOC(=O)CSC1=NN2CCS(=O)(=O)N=C2S1`, for which the inhibition was -12.9% (inactive).

Take `c1ccc2c(c1)oc1c(NCc3ccc4c(c3)OCO4)ncnc12`: the inhibition is 66.2% (active).

With `O=S(=O)(NC1CCCCC1)c1cccc(-c2nnc(-c3ccccc3)o2)c1`, the inhibition was 8.5% (inactive).

As to `CCOc1ccc(NC(=O)CCNS(=O)(=O)c2ccc3c(c2)oc(=O)n3C)cc1`, the inhibition is -14.8% (inactive).

Regarding `O/N=C\c1ccccc1Oc1ccc(F)cc1`, the inhibition is 8% (inactive).

Consider `Cn1c(=O)c(C(=O)CN2CCc3ccccc32)c(N)n(Cc2ccccc2)c1=O`, for which the inhibition is -8.9% (inactive).

Turning to `COCCn1c(C)cc(C(=O)CSc2nnc(C)s2)c1C`, the inhibition was 77.8% (active).

On to `O=C(Cc1ccccc1)NC(=S)Nc1ccc2oc(-c3ccccc3F)nc2c1`, for which the inhibition is -99.4% (inactive).

For `O=C(O)c1cccc(C(=O)c2cccc(C(=O)O)c2)c1`, the inhibition is -26.4% (inactive).

For `CCc1ccc(/C=C/c2c[nH]c3ccccc23)[n+](CC)c1`, the inhibition is -7.1% (inactive).

Turning to `Cc1c(CCC(=O)NCCCCCC(=O)O)c(=O)oc2cc3occ(-c4ccccc4)c3cc12`, the inhibition was 34.3% (active).

As for `C=CCOc1cccc(C(=O)/C=C2/C(=O)Nc3ccccc32)c1`, the inhibition is -3.7% (inactive).

As to `COc1ccc2[nH]cc(/C=N/NS(=O)(=O)c3ccc(C)cc3)c2c1`, the inhibition was 44% (active).

As for `CCOC(=O)c1c(NC(=O)c2cccc(N3C(=O)CCC3=O)c2)sc2c1CCN(CC)C2`, the inhibition was -16.7% (inactive).

For the molecule `COC(=O)CNC(=O)C(NC(=O)c1ccc(Cl)cc1)C(C)C` (configuration not stated), the inhibition was 1.3% (inactive).

As to `Cc1cc(C)c(Nc2cc(S(=O)(=O)O)c(N)c3c2C(=O)c2ccccc2C3=O)c(C)c1`, the inhibition was 69.6% (active).

Consider `COc1cccc(OC)c1C(=O)Nc1cc(C)nn1-c1nc2ccccc2[nH]1`, for which the inhibition is -24.9% (inactive).

In the case of `O=C(CN1CCCCCC1)NCc1ccccc1`, the inhibition was -25.9% (inactive).

For `O=C(Nc1ccc(N2CCCCC2)cc1)c1ccccn1`, the inhibition was 89.3% (active).

Regarding `O=C(c1cc2ccccn2n1)N1CCN(c2cccc(C(F)(F)F)c2)CC1`, the inhibition is 19.8% (inactive).

As to `CC(C)(C(=O)N[C@H](CO)c1ccccc1)C(=O)N[C@H](CO)c1ccccc1`, the inhibition was 95% (active).

Regarding `CC1CN(c2nc3c(c(=O)n(C)c(=O)n3C)n2Cc2c(F)cccc2Cl)CC(C)O1` (configuration not stated), the inhibition is -14.7% (inactive).

As for `O=S(=O)(CCSc1ccccn1)c1nc2ccccc2s1`, the inhibition is 74.4% (inactive).

As for `COc1ccc(-c2nnc3n2N=C(C)CS3)cc1`, the inhibition was 8.4% (inactive).

In the case of `C/C(=N\OCc1cccc(C(=O)O)c1)c1ccc(Cl)cc1`, the inhibition is 47.4% (active).

With `CS(=O)(=O)Nc1nc2ccccc2[nH]1`, the inhibition is -0.8% (inactive).

With `COc1ccc(CNCCC(c2ccccc2)c2ccc(OC(C)C)cc2)cc1OC` (configuration not stated), the inhibition is -3.1% (inactive).

Turning to `CC(C)(C)C(=O)COC(=O)CCc1nc2ccccc2[nH]c1=O`, the inhibition was 2.2% (inactive).

As to `COc1cccc(-n2c(Cn3nc(C(F)(F)F)cc3C)n[nH]c2=S)c1`, the inhibition is 2.3% (inactive).

Take `Cc1oc2c(c1C(=O)O)C(=O)c1ccccc1C2=O`: the inhibition is -30.8% (inactive).

For the molecule `CCn1nc(C(=O)NCC(c2cccs2)N2CCOCC2)c2ccccc2c1=O` (configuration not stated), the inhibition is -2.4% (inactive).

With `O=C(NCc1ccccc1)C1CCC1`, the inhibition was -29% (inactive).

For the molecule `Cc1ccc(C(=O)COC(=O)c2ccc(-c3cnc4ccccc4n3)cc2)cc1C`, the inhibition is -22.2% (inactive).

Regarding `N#Cc1cc(-c2ccccc2)oc1/N=C/c1ccccc1O`, the inhibition was 49.6% (active).

For `O=C(/C=C/c1ccccc1)Nc1cc(C(=O)O)cc(C(=O)O)c1`, the inhibition is -46.3% (inactive).

As for `CCOC(=O)c1c(NC(=O)N/N=C/c2ccc(O)c(OC)c2)sc(C(C)=O)c1C`, the inhibition is 53.1% (active).

As for `c1ccc(SCc2cn(C[C@H]3CC[C@@H]([C@@H]4CC[C@H](Cn5cc(CSc6ccccc6)nn5)O4)O3)nn2)cc1`, the inhibition is 22.8% (inactive).

Consider `CC(=O)c1c(O)c2ccccc2n(C)c1=O`, for which the inhibition is -26% (inactive).

In the case of `CCNS(=O)(=O)c1ccc(CCC(=O)Nc2cc(Cl)ccc2Oc2ccccc2)cc1`, the inhibition was 34% (inactive).

Take `O=C1NC(=S)S/C1=C\c1ccc(SCc2ccco2)o1`: the inhibition is -10.8% (inactive).

As to `O=C(NCc1cccnc1)c1ccc(-c2cccc(Cl)c2Cl)o1`, the inhibition is 40.8% (active).

For the molecule `O=C(/C=C/c1cccc(O)c1)c1cccnc1`, the inhibition is -20.2% (inactive).

Consider `COc1ccc(C(C)=O)cc1CC(=O)Nc1ccccc1-c1ccccc1`, for which the inhibition is -4.6% (inactive).

For the molecule `Cc1onc(-c2ccccc2Cl)c1C(=O)N/N=C(\N)COc1ccc(Cl)cc1`, the inhibition was 8.6% (inactive).

As for `O=C(CCN1CCCCO1)N1CCCC(N2CCN(c3ccc(F)cc3)CC2)C1` (configuration not stated), the inhibition was -8.6% (inactive).

With `Cc1cc(SCC(=O)c2cccs2)n2nc(C)c(-c3ccccc3)c2n1`, the inhibition was 20.3% (inactive).

Regarding `COc1ccccc1N(C(=O)CCl)c1cn(C(C)=O)c2ccccc12`, the inhibition is 93% (active).

As for `Cc1cc(SCC(N)=O)nc(SCC(=O)c2ccccc2)n1`, the inhibition is 28.1% (inactive).

`Cc1onc(-c2ccccc2)c1C(=O)c1c[nH]c(C(=O)NCCCN2CCOCC2)c1`: the inhibition is -7.9% (inactive).

Regarding `O=[N+]([O-])c1ccc(CN2CCCCCC2)cc1`, the inhibition is -21% (inactive).

Regarding `CC(=O)Nc1nnc(/C=C/c2cccc([N+](=O)[O-])c2)s1`, the inhibition was 46% (inactive).

Take `C=CCC(=O)NC1CCCc2c1cnn2-c1cc(F)cc(F)c1` (configuration not stated): the inhibition was 6.1% (inactive).

Take `N#CCSc1nc2c(sc(=S)n2Cc2ccco2)c(=O)n1-c1ccc(F)cc1`: the inhibition was 66.5% (active).

As for `Oc1c(N=Nc2ccc(F)cc2)ccc2ccccc12`, the inhibition is -69.9% (inactive).

On to `C=CCN(c1ccccc1C(=O)O)S(=O)(=O)c1ccc(C)cc1`, for which the inhibition was -26.8% (inactive).

`O=[N+]([O-])c1cc(Cl)c2cccnc2c1O`: the inhibition is -7.9% (inactive).

Take `O=C(Cc1ccc(F)cc1)Nc1nccs1`: the inhibition is -24.2% (inactive).

Turning to `CC(=O)Nc1ccc(NC(=O)C2(C)CC2(Cl)Cl)cc1` (configuration not stated), the inhibition is -29.2% (inactive).

For `Cc1cc(C(=O)NNS(=O)(=O)c2ccc(C(C)(C)C)cc2)nn1C(C)(C)C`, the inhibition was -6.5% (inactive).

As for `Cc1ccnc(SCC(=O)n2c3c(c4ccccc42)CC(C)CC3)n1` (configuration not stated), the inhibition was 8.4% (inactive).

As for `O=C(C1CC1)N1N=C(c2ccncc2)CC1(O)C(F)(F)F` (configuration not stated), the inhibition is -21.3% (inactive).

On to `Cc1ccc(NC(=O)CSc2nn(-c3ccc(Cl)cc3)c(=S)s2)cc1S(=O)(=O)N(C)C`, for which the inhibition is 53.2% (inactive).

In the case of `COc1cc(-c2cc(C(=O)Nc3ccc(O)cc3)c3ccccc3n2)cc(OC)c1OC`, the inhibition was 6.4% (inactive).

On to `CCOC(=O)CCSc1nc(-c2ccccc2)cc(C(F)(F)F)n1`, for which the inhibition was -31.4% (inactive).

`CC(=O)Nc1ccc(NC(=O)[C@@H](NC(=O)N2C[C@H]3C[C@@H](C2)c2cccc(=O)n2C3)C(C)C)cc1`: the inhibition is -3.2% (inactive).

With `Cc1noc(-c2ccccc2)c1NC(=O)Nc1ccccc1`, the inhibition is 2% (inactive).

Turning to `O=C(c1ccc(-c2ccccc2)cc1)N1CCN(c2nc3ccccc3o2)CC1`, the inhibition is 35.5% (active).

As to `COc1ccc(CSc2nc(C)[nH]c2[N+](=O)[O-])cc1[N+](=O)[O-]`, the inhibition was -4.2% (inactive).

For `CCCCCCCN1C=CC(=O)CC1`, the inhibition was 2% (inactive).

On to `CCCc1nnc(NC(=O)CCC(=O)N2CCN(Cc3cc(F)ccc3OC)CC2)s1`, for which the inhibition is -10.4% (inactive).

Consider `CCn1nc(C)cc1-c1nnc(Sc2ncc([N+](=O)[O-])s2)n1C`, for which the inhibition is 35.4% (active).

Regarding `O=C(O)c1cccc(Oc2ccc([N+](=O)[O-])cc2)c1`, the inhibition is -8.3% (inactive).

Regarding `O=C(CCl)NCc1cc(-c2ccc(Cl)cc2)no1`, the inhibition is 87.7% (active).

Take `Cn1c(O)c(C2=c3ccccc3=NC2=O)[nH]c1=S`: the inhibition was 7.1% (inactive).

As to `CC(C)NC(=O)CN1C(=O)C(=O)c2ccccc21`, the inhibition was 15.8% (inactive).

In the case of `C=CCOc1ccccc1CNCc1ccc(F)cc1`, the inhibition is -24% (inactive).

For the molecule `COc1ccccc1/C=N/N(C(C)=O)c1nc(-c2ccc(F)cc2)cs1`, the inhibition is 9.4% (inactive).

Turning to `CCOC(=O)NC(C(Cl)(Cl)Cl)S(=O)(=O)c1ccccc1` (configuration not stated), the inhibition is 5% (inactive).

As for `Cc1ccc(S(=O)(=O)Nc2ccc3nc(C)sc3c2)cc1`, the inhibition was 32.2% (inactive).

Take `CCOc1ccc(S(=O)(=O)N(CC)CC(=O)N2CCOCC2)cc1C`: the inhibition is -22.7% (inactive).

Turning to `Nc1ccc(-c2nc3ccc(C(=O)O)cc3s2)cc1`, the inhibition is 89.8% (active).

Turning to `COc1ccc(-c2noc(N3CCC(C(=O)NCc4ccccc4Cl)CC3)n2)cc1`, the inhibition was 49.5% (inactive).

Take `CCN(C(=O)/C=C/c1ccc(OC)cc1)C1CCCCC1`: the inhibition is -18.8% (inactive).

`O=S(=O)(c1cccc(-n2cnnn2)c1)N1CCOCC1`: the inhibition was -8.4% (inactive).

`CCS(=O)(=O)c1ccc(OC)c(N=Nc2ccc(O)c3ncccc23)c1`: the inhibition is 24.1% (inactive).

In the case of `CCN1CCN(c2nc3c(c(=O)n(C)c(=O)n3C)n2Cc2cccc3ccccc23)CC1`, the inhibition is -7.8% (inactive).

Take `Cc1cc(C)cc(OCC(=O)Nc2ccncc2)c1`: the inhibition is 30.1% (inactive).

For `O=C1CCc2cc(S(=O)(=O)NC(Cc3ccccc3)C(=O)NC3CCCC3)ccc2N1` (configuration not stated), the inhibition is -11.4% (inactive).

For the molecule `Cc1ccc(-c2nnn(CC(=O)N(Cc3ccccc3F)C(C(=O)NC3CCCC3)c3ccncc3)n2)o1` (configuration not stated), the inhibition is -44.1% (inactive).

For the molecule `COc1ccc(-c2nsc3c(N4CCCC4)ncnc23)cc1`, the inhibition is 37.5% (inactive).

For the molecule `Cc1ccc(NC(=O)COc2ncnc3cc([N+](=O)[O-])ccc23)cc1S(=O)(=O)N1CCOCC1`, the inhibition was -14.7% (inactive).

For `CCN(CC)c1ccc(/C=c2\sc3nc4ccccc4n3c2=O)c(O)c1`, the inhibition is 33.8% (inactive).

With `O=C(COc1ccc(Br)cc1)NCCCn1ccnc1`, the inhibition was 62.4% (active).

Regarding `Cc1c(CCC(C)C)c(=O)n2c([nH]c3ccccc32)c1C#N`, the inhibition was 91.2% (active).
